High-throughput results (PubChem)
Efflux pump inh – blocks antifungal efflux pumps in multiplex yeast assay; inhibition, % at 10 µM; AID 485275; S. cerevisiae Candida pump triplex, Nile Red efflux; 330,000 tested, 0.44% active;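 active means plate passing quality check with inhibition over a set limit, or well fluorescence over plate mean plus 4 SD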;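 further: Nile Red retained in pooled yeast measured as flow cytometry median fluorescence; 0% = buffer negative control and 100% = Enniatin B positive control; higher means more Nile Red kept so more efflux inhibition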
Calb FLC – C. albicans growth modulation with fluconazole; C. albicans CaCi-2 (fluconazole-resistant clinical isolate) + fluconazole, Alamar Blue growth, 48 h; growth inhibition, % (concentration not given with the values); 300,000 tested, 0.57% active; AID 1979;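 active means growth inhibition above about 58% in most replicates, limit read from the data, passing the limit was not always enough; inconclusive means exactly half the replicates above a set limit; inactive means most replicates below a set limit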;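 further: all wells also contain fluconazole at 8 µg/ml as a sub-toxic cotreatment; 0% = median of DMSO wells and 100% = median of geldanamycin control wells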
Cardio protect – modulators protecting cardiomyocytes from myocardial damage; AID 588492; protection from H2O2 cell death, % at 20 µM; H9c2 cardiomyocytes, H2O2 injury protection, ATPLite, 2 h; 360,000 tested, 0.63% active;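 active means compounds giving at least 50% protection of heart cells from peroxide-induced death in the single-dose screen, raw or plate-pattern-corrected value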;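 further: 0% = DMSO wells with peroxide and 100% = DMSO wells without peroxide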
KCC2 mod – KCC2 (human) Cl- transport modulation; KCC2 cells, thallium flux FluoZin-2 fluorescence; B-score of Tl+ flux slope (higher = more flux/activation; lower = inhibition) at 10 µM; 190,000 tested, 2.2% active;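 active means thallium flux slope and its plate-corrected score both differing from the plate sample mean at a set confidence after two filtering rounds, in either direction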;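 further: slope of fluorescence scaled to starting intensity during 10 to 20 s after thallium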
PHOSPHO1 inh – blocks human PHOSPHO1 phosphatase activity; Q8TCT1; recombinant PHOSPHO1, absorbance phosphatase assay; inhibition, % at 13.3 µM; 290,000 tested, 1.1% active; AID 1565; in the data active means inhibition above about 60%
Target sequence (Q8TCT1 whole entry, looked up): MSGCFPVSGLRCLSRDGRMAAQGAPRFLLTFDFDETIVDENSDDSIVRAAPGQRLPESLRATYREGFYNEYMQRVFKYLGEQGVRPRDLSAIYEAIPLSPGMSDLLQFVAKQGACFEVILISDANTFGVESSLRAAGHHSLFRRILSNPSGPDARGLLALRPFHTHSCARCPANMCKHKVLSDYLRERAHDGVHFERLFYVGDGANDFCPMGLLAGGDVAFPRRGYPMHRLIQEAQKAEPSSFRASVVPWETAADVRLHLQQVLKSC
KCC2 sec1 – KCC2 (human) modulation, secondary assay. AID 1713. HEK293-KCC2, thallium flux, FluoZin2 fluorescence; active compounds read high. normalised thallium flux (F/F0 slope) at 10 µM. 3,700 tested, 15% active. shares compounds with KCC2 mod;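 active means thallium flux slope above the same plate's solvent-only control mean plus 3 SD; inconclusive means the two replicate wells disagree; inactive means no significant difference from solvent-only control wells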
KCC2 bumet counter – thallium flux despite bumetanide block in KCC2 cells, secondary assay 3; AID 1714; shares compounds with KCC2 mod; HEK293-KCC2 + bumetanide/ouabain, thallium flux FluoZin2; active compounds read high; normalized thallium flux at 10 µM; 3,700 tested, 49% active;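 active means thallium entry rate above the same plate's blocked-transporter control wells by more than 3 SD; inconclusive means the two repeat wells disagree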;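 further: raw slope of fluorescence over initial fluorescence between 10 and 20 s after thallium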
KCC2 secondary2 – KCC2 (human) modulation, second secondary assay | shares compounds with KCC2 mod | HEK293-KCC2, thallium flux FluoZin2 fluorescence; actives lie on both sides; F/F0 rise rate, 10–20 s post-thallium | normalized thallium flux at 10 µM | 3,700 tested, 23% active | AID 1715;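 active means thallium flux slope more than 3 SD above or below the plate's solvent-only control mean, mostly below; inconclusive means the two repeat wells disagreed; inactive means no significant shift from solvent-only controls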;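 further: raw slope with 0.1% DMSO as baseline and bumetanide as block control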
HEK counter1 – parental HEK flux effect, counter-screen; shares compounds with KCC2 mod; 3,700 tested, 46% active; thallium flux rate (normalised fluorescence) at 10 µM; HEK293 parental cells, thallium flux FluoZin2, ouabain; baseline-ratio fluorescence slope, 10–20 s after thallium; AID 1716;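 active means thallium flux rate significantly above the same plate's solvent-only control wells, beyond their mean plus 3 SD; inconclusive means the two replicate wells gave conflicting results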
KCC2 ouabain – confirmation of human KCC2 modulators with ouabain. shares compounds with KCC2 mod. HEK293-KCC2, thallium flux FluoZin2 fluorescence; bidirectional: low = inhibitor, high = activator. raw Tl+ flux slope (below DMSO = inhibition, above = activation) at 10 µM. 3,700 tested, 48% active. AID 1717;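 active means thallium flux slope beyond 3 SD from same-plate DMSO control mean in most replicates, usually higher, sometimes lower; inconclusive means repeat tests gave conflicting results; inactive means no significant difference from controls in most replicates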;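 further: slope of initial-normalized fluorescence between seconds 10 and 20 after thallium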
HEK counter2 – parental HEK flux effect, counter-screen 2; HEK293 parental, thallium flux FluoZin-2 fluorescence slope; thallium flux slope at 10 µM; shares compounds with KCC2 mod; AID 1718; 3,700 tested, 33% active;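 active means thallium flux slope above the same plate's solvent-control mean plus 3 SD in both duplicate wells; inconclusive means duplicate wells that disagreed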;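 further: run without ouabain in cells lacking the KCC2 cotransporter; slope of fluorescence scaled to its starting value between 10 and 20 s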
Numbers without * were called inactive; ? = inconclusive; . = no result shown; ! = not confirmed by another sample. Compounds with a hit are over-represented: about 3.3% of the library has one in this group of screens.

SMILES	Efflux pump inh	Calb FLC	Cardio protect	KCC2 mod	PHOSPHO1 inh	KCC2 sec1	KCC2 bumet counter	KCC2 secondary2	HEK counter1	KCC2 ouabain	HEK counter2
COC(=O)CNc1cccc(C(F)(F)F)c1	0	-12	4	0.037	41	.	.	.	.	.	.
CCOC(=O)C1(CC2CCCCO2)CCN(C(=O)Nc2ccc(C)c(C)c2)CC1 (centres undefined)	0	-2	0	-0.95	50	.	.	.	.	.	.
O=C(C1CCCCC1)N1CCCc2ccccc21	0	-12	-6	.	-3	.	.	.	.	.	.
N=C1/C(=C/c2ccco2)C(=O)N=C2SC(CC(=O)N3CCCC3)=NN12	0	2	4	.	16	.	.	.	.	.	.
O=C(Cn1cnc2c(nnn2Cc2ccccc2F)c1=O)N1CCN(c2ccccc2)CC1	-1	-7	0	.	-2	.	.	.	.	.	.
Cc1cccc(NC(=S)N/N=C(\c2ccccc2)C(C)C)c1	0	102*	-10	33*	-11	0.0059	0.06*	0.05*	0.04*	0.055*	0.036*
O=C(NNC(=S)NC(=O)c1ccco1)c1ccc(F)cc1	0	-7	10	60*	-29	0.026*	0.063*	?	0.035*	0.043*	0.019*
CC(OC(=O)c1ccc(Cl)c([N+](=O)[O-])c1)C(=O)N1CCN(Cc2ccccc2)CC1 (centres undefined)	0	.	-3	.	.	.	.	.	.	.	.
O=c1cc(-c2ccccc2)nc2c(-c3ccccc3)c(C(F)(F)F)[nH]n12	0	3	-10	3.8*	29	0.0099	0.014*	0.033	0.011*	0.022	0.0091
CC1Cn2c(nc3sc4c(c3c2=O)CC(C)(C)OC4)N1CCO (centres undefined)	0	3	5	.	31	.	.	.	.	.	.
Cc1ccc(-n2nc3c(c2NC(=O)c2ccc(Br)o2)CSC3)c(C)c1	0	18	-3	.	14	.	.	.	.	.	.
Cc1ccc(OCC(=O)NNC(=O)C(=O)N2CCCC2)c(C)c1	0	20	13	4.3*	19	0.0054	0.013*	0.035	0.013*	?	0.015*
Cc1cccc(C)c1OCc1cc(C(=O)N2CCCCCCC2)no1	0	-9	-5	.	23	.	.	.	.	.	.
O=C(Nc1cccc(C(=O)N2CCCCC2)c1)C1CC1	.	.	4	.	.	.	.	.	.	.	.
O=C(CSc1nc(-c2ccc(F)cc2)nc2c1Cc1ccccc1O2)Nc1ccc(C(=O)O)cc1	.	.	2	3.3*	-86	0.0075	0.0074*	0.036	0.013*	0.024*	0.012*
O=c1c2ccccc2c(-c2n[nH]c(=S)o2)nn1Cc1ccccc1	0	2	-3	-4.9*	-95	0.0088	0.0057	?	0.0068	0.014*	?
CC1(C)CC(=O)C2=C(C1)c1c(ccc3ccccc13)NC2c1cc([N+](=O)[O-])cc([N+](=O)[O-])c1O (centres undefined)	0	111*	-16	-4.5*	41	0.0053	0.005	0.027*	?	0.016*	0.01
O=C(NC(=S)Nc1ccc2c(c1)OCCO2)c1ccc(F)cc1Cl	0	13	-4	16*	-5	0.0099	0.022*	0.033	0.012*	?	0.011
CC1(C)OC(C)(C)/C(=C\c2ccc(OCC(N)=O)cc2)C1=O	0	.	10	.	.	.	.	.	.	.	.
CCCc1ccccc1OCCNS(=O)(=O)c1cc2c(cc1C)OCC(=O)N2	0	9	-5	.	22	.	.	.	.	.	.
COc1ccc(CCn2c(-c3ccccc3)nc3c(c(=O)c4ccccc4n3C)c2=O)cc1	0	30	.	-0.53	-19	.	.	.	.	.	.
CC1CC(C)CN(S(=O)(=O)c2ccc(C(=O)Nc3nnc(-c4cccs4)o3)cc2)C1 (centres undefined)	0	-7	50*	12*	6	0.0056	0.032*	0.041*	0.025*	0.034*	0.024*
CCCn1nc([N+](=O)[O-])c(C(C#N)c2nc3ccccc3o2)c(Cl)c1=O (centres undefined)	0	22	-12	-6.6*	17	0.0072	?	0.022*	0.0058*	0.012*	0.0089
O=C1CN(S(=O)(=O)c2cccc(Cl)c2Cl)CCN1	.	.	4	.	.	.	.	.	.	.	.
S=C(NCc1ccccn1)NN=Cc1ccccn1	.	.	24	.	.	.	.	.	.	.	.
SMILES	Efflux pump inh	Calb FLC	Cardio protect	KCC2 mod	PHOSPHO1 inh	KCC2 sec1	KCC2 bumet counter	KCC2 secondary2	HEK counter1	KCC2 ouabain	HEK counter2
COc1ccc(CCNC(=O)C2CCN(S(C)(=O)=O)CC2)cc1	0	-23	1	-3.4*	9	0.0075	0.004	0.027	0.0074	0.019	0.0095
CC1=CC(C)(C)N(C(=O)CN2C(=O)c3ccccc3C2=O)c2ccc(C)cc21	0	7	2	.	-35	.	.	.	.	.	.
CCCCNC(=O)c1onc(CSc2ccccc2)c1C(=O)O	0	-3	-1	0.22	-6	.	.	.	.	.	.
O=C(O)c1ccc(C2CCCCC2)cn1	0	33	4	8.3*	-7	0.011	0.0089*	0.03	0.0077	0.019	0.01
CC(C)C(CCNC(=O)CC(Cc1ccccc1)c1ccco1)c1ccco1 (centres undefined)	0	-5	-6	-4.5*	16	?	0.005	?	?	0.016*	0.0095
CCOC(=O)c1sc(NC(=O)CN2CCN(c3ccc(OC)cc3)CC2)nc1C	0	-9	4	.	49	.	.	.	.	.	.
COc1ccc(/C(O)=C2/C(=O)C(=O)N(CCN(C)C)C2c2ccccn2)cc1OC (centres undefined)	0	-2	-3	4*	28	0.0089	0.0074	0.029	?	0.021	?
COc1ccc(OC)c(/C(O)=C/C(=O)C(=O)Nc2cc(C)cc(C)c2)c1	0	-8	2	1.2	-3	.	.	.	.	.	.
CCn1c(SCC(=O)Nc2nc3ccccc3s2)nc2c(c1=O)SC(C)C2 (centres undefined)	0	-5	.	-4.1*	54	0.0072	0.0052	0.03	0.0057*	0.02*	0.0091
